From PubChem BioAssay
This is a sample that favours compounds with a hit; in the whole collection about 4.7% have one here.
Pemphigus Ab inh: blocks pemphigus antibody binding to human desmoglein-3. 310,000 compounds, 0.48% hits. P32926. AID 588358. binding (percent of control), % at 10 µM. DSG3-coupled beads, scFv-anti-DSG3-GFP binding, flow cytometry; hits give low values;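 active = binding more than 3 SD below its plate's average and above zero; inconclusive = below that plate limit but binding exactly zero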;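 also: hits lower antibody fragment binding to DSG3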
proKLK7 act: activates the human kallikrein-7 zymogen; purified proKLK7, EDANS-DABCYL substrate fluorescence; 100% is mature enzyme control, 0% vehicle; activation, % at 7 µM; P49862; 370,000 compounds, 0.9% hits;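 active = activation above the mean of all tested compounds plus 3 SD, computed per campaign excluding outliers beyond control limits, cut at about 13% in these data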
ADAM10 inh: inhibits human ADAM10 | recombinant ADAM10, EDANS/DABCYL FRET peptide cleavage, 3 h | AID 720582 | inhibition, % at 7 µM | 370,000 compounds, 0.62% hits;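 active = inhibition above a per-campaign cutoff equal to the mean of compounds falling between control-based bounds plus 3 SD, cut at about 20% in these data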;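 also: 0% = DMSO wells while the 100% control is not disclosed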
rCAG binder: molecules binding r(CAG) RNA repeats; inhibition, % at 3 µM; 370,000 compounds, 1.3% hits; r(CAG) RNA repeat, TO-PRO-1 dye displacement fluorescence;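 active = inhibition above the plate cutoff, the mean of all test compounds on that plate plus 3 SD, cut at about 35% in these data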;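 also: 0% = DMSO alone and 100% = 100 µM mitoxantrone as full dye displacement; higher means more dye released from RNA so lower well fluorescence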
ADAM17 inh: ADAM17 inhibition, QFRET primary screen. AID 720648. P78536. inhibition, % at 6.95 µM. recombinant ADAM17, EDANS/DABCYL FRET peptide cleavage. 370,000 compounds, 0.83% hits;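 active = inhibition above the mean of compounds lying between control limits plus 3 SD, set per campaign, cut at about 8.5% in these data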;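 also: 0% = DMSO-only wells as the low control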
MPTP block: permeability transition pore inhibition; isolated mouse mitochondria, Ca2+ swelling absorbance, 30 min; inhibition, % at 10 µM; 360,000 compounds, 1.4% hits;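 active = inhibition of 50% or more, scaled per plate between neutral and stimulator controls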;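 also: 0% = DMSO wells given calcium and 100% = 1 mM EGTA wells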
KLK7 act conf: confirmation of human kallikrein-7 zymogen activators. activation, % at 7 µM. shares compounds with proKLK7 act. AID 686949. 3,200 compounds, 68% hits. purified proKLK7, EDANS-DABCYL substrate fluorescence; scaled: vehicle 0, mature enzyme 100;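 active = activation, as change over the incubation, above the mean of all tested compounds plus 3 SD, cut at about 13% in these data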
EDANS-DABCYL int: counter-screen for kallikrein-7 activators: EDANS-DABCYL optical interference; activation, % at 7 µM; 3,200 compounds, 80% hits; shares compounds with proKLK7 act; AID 686952; EDANS-DABCYL substrate fluorescence interference, no enzyme, 4 h; solvent 0%, active enzyme control 100%;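 active = activation above the all-compound mean plus 3 SD, ignoring values outside control-based bounds, cut at about 4.8% in these data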;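 also: value is the 4 h activation minus the activation read at time zero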
EDANS interf: optically interferes with EDANS-DABCYL fluorescence, kallikrein-7 activator counter-screen; shares compounds with proKLK7 act; EDANS-DABCYL peptide fluorescence interference, no enzyme; EC50, µM; 250 compounds, 20% hits; AID 720493;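 active = compounds that raise the fluorescence signal in this interference counterscreen, with EC50 at or below 10 µM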;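 also: intact quenched peptide substrate alone read at 355 nm excitation and 520 nm emission; signal is fluorescence gain from T0 to T4 after four hours at room temperature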
Starred values were filed as active, the others as inactive.

CC(C)(C)NCCOCCOc1ccc(Cl)cc1C(C)(C)C was read as Pemphigus Ab inh 102, proKLK7 act 0, ADAM10 inh -12, rCAG binder 0, ADAM17 inh 1 and MPTP block 0.
For CC(C)OCCCn1c(=N)c(C(N)=S)cc2c(=O)n3ccccc3nc21 the results were Pemphigus Ab inh inconclusive, proKLK7 act 22*, ADAM10 inh inactive, rCAG binder 2, ADAM17 inh -392, MPTP block 2, KLK7 act conf 4 and EDANS-DABCYL int 4.3*.
For COc1cccc(-c2nc(CS(=O)CC(=O)NC3CCCC3)c(C)o2)c1 (stereo not given) the results were Pemphigus Ab inh 102, proKLK7 act 1, ADAM10 inh -9, rCAG binder 1, ADAM17 inh 2 and MPTP block -2.
For COc1ccc(S(=O)(=O)N2CCCCC2c2cc(C(=O)NCc3cccnc3)no2)cc1 (stereo not given) the results were proKLK7 act 0, ADAM10 inh -2, rCAG binder 1, ADAM17 inh -2 and MPTP block 0.
CC1=CC(c2ccccc2)n2nc(N3C(=O)C4CC=CCC4C3=O)nc2N1 (stereo not given) was read as proKLK7 act 113*, ADAM10 inh inactive, rCAG binder 8, ADAM17 inh inactive, MPTP block -3, KLK7 act conf 211* and EDANS-DABCYL int 191*.
Screening N#Cc1c(-c2cccnc2)c2c([nH]c1=O)-c1ccccc1OC2 returned Pemphigus Ab inh 108, proKLK7 act 72*, ADAM10 inh inactive, rCAG binder -17, ADAM17 inh inactive, MPTP block 2, KLK7 act conf 66* and EDANS-DABCYL int 71*.
For COc1cc(C2C3C(=O)N(Cc4ccccc4)C(=O)C3ON2c2ccccc2)cc(OC)c1OC (stereo not given) the results were Pemphigus Ab inh 121, proKLK7 act 1, ADAM10 inh 11, rCAG binder 0, ADAM17 inh 7 and MPTP block 2.
CCO[C@@H]1OC(C(=O)NCc2ccccc2)=C[C@H](c2ccc(Br)cc2)[C@H]1CCCO was read as Pemphigus Ab inh 108, proKLK7 act 1, ADAM10 inh 12, rCAG binder -6, ADAM17 inh 3 and MPTP block 0.
O=C1CC(O)(C(F)(F)F)Oc2c1ccc1ccccc21 (stereo not given) was read as Pemphigus Ab inh 100, proKLK7 act 54*, ADAM10 inh -343, rCAG binder 8, ADAM17 inh -127, MPTP block 24, KLK7 act conf 4 and EDANS-DABCYL int 5.3*.
For CCCCCNC(=O)C(c1ccc(C(F)(F)F)cc1)n1c(=O)c(-c2ccco2)nc2ccccc21 (stereo not given) the results were proKLK7 act -1, ADAM10 inh -25, rCAG binder 30, ADAM17 inh -8 and MPTP block -3.
For O=C(c1cnc(Cl)c(Cl)c1)N1CCN(S(=O)(=O)c2ccc3ccccc3c2)CC1 the results were Pemphigus Ab inh 92, proKLK7 act 1, ADAM10 inh 9, rCAG binder 0, ADAM17 inh -1 and MPTP block -2.
`C[C@H]1/C=C/CC(=O)N[C@@H](c2ccccc2)[C@@H](C)/C=C/CC(=O)N[C@H]1c1ccccc1` gave proKLK7 act 0, ADAM10 inh 3, rCAG binder 5 and ADAM17 inh 2.
CCCCN(C)Cc1c(O)ccc2c(-c3ccccc3)cc(=O)oc12 was read as Pemphigus Ab inh 101, proKLK7 act 17*, ADAM10 inh -163, rCAG binder 3, ADAM17 inh -52, MPTP block 2, KLK7 act conf 17* and EDANS-DABCYL int 23*.
